PubChem BioAssay AID485313 (National Center for Advancing Translational Sciences (NCATS), 2010)
Among all 320,000 compounds or so, about 7,600 (2.4%) were called active. Roughly 3% stayed inconclusive and do not appear here. The sample holds actives, similar compounds and a random draw of the others, so the mix is not that of the screen. A number with no mark means an inactive call. The call rests on the fitted dose curve; in most records, active means well fitted activation curve with a large enough effect; inconclusive means small, poorly fitted or top-dose-only effect; inactive means no such curve, though single readings can be large or run the other way.

Experiment: qHTS Assay for NPC1 Promoter Activators; further: nearly all actives have a fitted effect of over 60% in size; on activation: % of control where 0% means no effect
Conditions: Huh7 NPC1 promoter luciferase reporter, 24 h; series mostly up to 9.22 µM; activation: at the top concentration
Description: NIH Chemical Genomics Center [NCGC] NIH Molecular Libraries Probe Production centers Network [MLPCN] MLPCN Grant: MH089375-01A1 Assay Submitter (PI): Yiannis A. Ioannou NCGC Assay Overview: Niemann Pick Type C (NPC) is a rare neurodegenerative lipidosis that is characterized by lipid storage in the endosomal/lysosomal system. Treatment modalities for this devastating disease are currently non-existent due to the severe obstacles associated with accessing the central nervous system with proteins or genes. The majority of mutations causing NPC disease are missense mutations that are distributed throughout the length of the NPC1 protein, with the most prevalent being the I1061T allele. Although NPC1 mutant proteins may be functional, they are typically trapped in the ER due to misfolding. […] We have developed and optimized a cell based luciferase reporter assay in 1536 well format for the identification of up-regulators of the mutant NPC1 promoter.
The NPC1 promoter is cloned in front of the luciferase reporter gene, therefore NPC promoter activation results in luciferase expression. Frozen stock of the NPC1 promoter transfected Huh7 cells were obtained from the laboratory of Dr. Yiannis Ioannou (The Mount Sinai School of Medicine, New York, NY). Cells were propagated and maintained at NCGC in medium containing RPMI-1640 supplemented with 10% FBS, 2mM L-glutamine, and 50ug/ml penicillin/streptomycin. Cells were harvested in and plated for assays in OP-MEM I reduced-serum medium supplemented with 10% FBS. The Amplite luciferase reporter gene assay kit was purchased from ABD Bioquest and prepared/stored according to manufacturers recommendations. qHTS Assay Setup: 1.#Dispensed 5ul of Huh7 cells stably expressing NPC1-luciferase at a density of 1500 cells per well 1536-well plates. 2.#Incubate cells at 37C, 5% CO2, and 95% humidity for 2 hours. 3.#Transferred 23nl per well of compound in DMSO solution. 4.#Incubated at 37C, 5% CO2, and 95% humidity for 24 hours. 5.#Dispensed 3ul per well of Amplite reagent(ABD Bioquest) per well. 6.#Incubate at ambient for 10 minutes. 7.#Read using the luminescence protocol on the ViewLux plate reader (Perkin Elmer).
Potency means the concentration at half of the fitted maximal effect.

Q: Which “activation” value does the source give for `CN(c1ccccc1)S(=O)(=O)c1ccc(C(=O)NCCc2ccccc2)cc1` here?
A: Its value is 16.8%.

Q: Which “activation” value does the source give for `O=C(CSc1ccccc1)Nc1cccc(S(=O)(=O)N2CCOCC2)c1` here?
A: The value was -2.07%.

Q: With `CN(C)C(CNC(=O)c1ccc(OCc2cn3ccccc3n2)cc1)c1ccco1` (configuration not stated) as the molecule, how does the “activation” value read?
A: Its value is 15.6%.

Q: Which “activation” value does the source give for `CCCc1ccc(OCCNC(=O)c2ccccc2Br)cc1` here?
A: Its value is 11%.

Q: With `Cc1ccc(-n2c(SCC(=O)N3CCC(C(=O)O)CC3)nc3ccccc3c2=O)cc1C` as the molecule, how does the Potency read?
A: The Potency was 3550 nM (active).

Q: Which “activation” value does the source give for `COc1cc(C(c2c(NC(=O)c3ccco3)sc(C)c2C)N2CCOCC2)cc(OC)c1OC` (configuration not stated) here?
A: The value was -2.41%.

Q: With `O=C(CN1CCc2ccccc2C1)Nc1cccc(S(=O)(=O)N2CCOCC2)c1` as the molecule, how does the “activation” value read?
A: The value was -0.546%.

Q: For `O=C(NC1=NCCS1)c1ccc(Cl)s1`, which Potency is on record?
A: The Potency was 2510 nM (active).

Q: Which “activation” value does the source give for `Cc1cccc(NS(=O)(=O)c2ccc(C)c(C(=O)NCC(c3ccccc3)N(C)C)c2)c1` (configuration not stated) here?
A: Its value is -5.65%.

Q: For `CCCCSc1nnc(-c2ccc(NC(=O)CC)cc2)n1C`, which “activation” value is on record?
A: The value was -1.14%.

Q: Which Potency does the source give for `O=C(Nc1ccc2sc3ccccc3c(=O)c2c1)c1ccccc1Cl` here?
A: The Potency was 3160 nM (active).

Q: For `O=C(COc1ccc2oc3c(c2c1)CCCC3)Nc1ccccn1`, which Potency is on record?
A: The Potency was 631 nM (active).

Q: For `COC(=O)c1cccc(NC(=O)c2cccc(N3C(=O)CCC3=O)c2)c1`, which “activation” value is on record?
A: The value was -0.0039%.

Q: With `COc1ccc(NC(=O)CSc2nnc(C3CC3)n2C)cc1S(=O)(=O)N1CCCCC1` as the molecule, how does the “activation” value read?
A: The value was 5.26%.

Q: With `Cc1ccc(OCC(=O)Nc2ccc(-c3nc4ncccc4o3)cc2)cc1` as the molecule, how does the “activation” value read?
A: Its value is 23.3%.

Q: Which “activation” value does the source give for `CCc1cc(C(=O)Nc2nnc(C3CC3)s2)sc1C` here?
A: The value was 29.4%.

Q: With `CCc1ccc(NC(=O)Cn2ncn3c(cc4ccccc43)c2=O)cc1` as the molecule, how does the “activation” value read?
A: Its value is -5.3%.

Q: For `O=C(O)c1cccc(S(=O)(=O)N2CC=C(c3ccccc3)CC2)c1`, which “activation” value is on record?
A: The value was -3.36%.

Q: For `COc1ccccc1-c1nnc(SCC(=O)N2CC(C)CC(C)C2)o1` (configuration not stated), which “activation” value is on record?
A: Its value is 1.65%.

Q: Which Potency does the source give for `O=c1c2ccccc2ncn1/N=C/c1ccccc1` here?
A: The Potency was 1000 nM (active).

Q: Which Potency does the source give for `c1ccc(CN=C2Nc3ccccc3CS2)nc1` here?
A: The Potency was 2510 nM (active).

Q: For `CCOC(=O)c1ccc(NC(=S)Nc2cc(C)cc(C)n2)cc1`, which “activation” value is on record?
A: The value was -5.29%.

Q: For `COc1ccc(C)cc1NC(=O)CN1c2cccc3cccc(c23)S1(=O)=O`, which “activation” value is on record?
A: Its value is -1.54%.

Q: For `COc1ccc2nc(NC(=O)NC3CCCCC3)sc2c1`, which Potency is on record?
A: The Potency was 3160 nM (active).

Q: With `CCCC(NCC(=O)Nc1ccccc1C(=O)NC1CC1)c1ccccc1` (configuration not stated) as the molecule, how does the “activation” value read?
A: The value was -3.13%.

Q: With `CCOC(=O)N1CCN(S(=O)(=O)c2ccc3c(c2)C(C)C(=O)N3)CC1` (configuration not stated) as the molecule, how does the “activation” value read?
A: The value was 1.11%.

Q: With `CN(C(=O)COC(=O)CCCc1c[nH]c2ccccc12)c1c(N)n(Cc2ccccc2)c(=O)[nH]c1=O` as the molecule, how does the “activation” value read?
A: The value was -3.45%.

Q: With `O=C(N/N=C/c1cccc(Br)c1)c1ccc(N2CCCC2=O)cc1` as the molecule, how does the “activation” value read?
A: Its value is -8.21%.

Q: With `COc1ccc2nc(NC(=O)[C@@H]3CCCN3C(=O)c3cccs3)sc2c1` as the molecule, how does the “activation” value read?
A: Its value is 8.01%.

Q: With `C/C(=N\Nc1ncc(Cl)cc1Cl)c1cccs1` as the molecule, how does the Potency read?
A: Its Potency is 1780 nM (active).

Q: Which “activation” value does the source give for `O=C(NCc1cccc(Cl)c1)C1=CC=CN2CCS(=O)(=O)N=C12` here?
A: Its value is 0.609%.

Q: With `CCOC(=O)CSc1nnc(CNc2nc(-c3ccccc3)cs2)n1C` as the molecule, how does the “activation” value read?
A: Its value is -0.901%.

Q: With `CSc1ncccc1C(=O)NC1CCCCCC1` as the molecule, how does the “activation” value read?
A: Its value is -4.31%.

Q: With `CC(=O)c1ccc(S(=O)(=O)N2CCC(Oc3ccc(-n4cnnn4)cc3)CC2)cc1` as the molecule, how does the “activation” value read?
A: Its value is -3.83%.

Q: Which “activation” value does the source give for `O=C(Nc1ccccn1)C1CCN(S(=O)(=O)c2ccc3c(c2)OCCO3)CC1` here?
A: The value was 14.3%.

Q: Which “activation” value does the source give for `CCN(CC(=O)NCCc1ccccc1)S(=O)(=O)c1ccc(C)cc1` here?
A: Its value is -1.6%.

Q: With `CCC(=O)Nc1ccc2c(c1)nc(CCN1CCN(c3ccccn3)CC1)n2C` as the molecule, how does the “activation” value read?
A: Its value is -10.8%.

Q: With `COc1cccc(CC(=O)Nc2ccc(-c3csc(C)n3)cc2)c1` as the molecule, how does the “activation” value read?
A: Its value is 1.47%.

Q: With `CCOc1ccc(C(=O)NC2CCN(CC(=O)NCc3cccs3)CC2)cc1` as the molecule, how does the “activation” value read?
A: The value was 1.67%.

Q: For `COC(=O)c1ccc(-c2c(-c3ccccc3)ncc3cc(OC)c(OC)cc23)cc1`, which “activation” value is on record?
A: Its value is 3.56%.

Q: With `COc1ccccc1N1CCN(/N=C\C(Br)=C\c2ccccc2)CC1` as the molecule, how does the “activation” value read?
A: The value was 26.2%.

Q: With `O=C(/C=C/c1ccco1)NC(=S)Nc1ccccc1Br` as the molecule, how does the “activation” value read?
A: The value was -4.13%.

Q: For `Cc1cc2nc(C)n(CCCNC(=O)Nc3ccccc3)c2cc1C`, which “activation” value is on record?
A: The value was -3.61%.

Q: Which Potency does the source give for `COc1ccc(-c2noc(-c3ccc(C)cc3)n2)cc1` here?
A: The Potency was 2000 nM (active).

Q: Which “activation” value does the source give for `CCCCNC(=O)OC(C)CNC(=O)OC` (configuration not stated) here?
A: The value was -1.68%.

Q: Which “activation” value does the source give for `O=C(Nc1nc(-c2ccc(-c3ccccc3)cc2)cs1)c1cnccn1` here?
A: Its value is 7.86%.

Q: For `Nc1ncc(CN2CCCC(C(=O)Nc3ccc(-c4ccco4)cc3)C2)cn1` (configuration not stated), which “activation” value is on record?
A: Its value is -12.3%.

Q: For `C/C(=N\Nc1nc2ccccc2[nH]1)c1cccs1`, which Potency is on record?
A: The Potency was 2000 nM (active).

Q: Which “activation” value does the source give for `CCCCC/C=C/C1=CC(=O)C[C@H](c2ccc(Cl)cc2)C1` here?
A: The value was -8.4%.

Q: For `CCOc1ccc(/C(O)=C2\C(=O)C(=O)N(c3ccc(OC)cc3)C2c2ccccc2[N+](=O)[O-])cc1` (configuration not stated), which Potency is on record?
A: Its Potency is 398 nM (active).

Q: With `Cc1cccc(-c2nc3ccc(C(=O)NCCN4CCN(C)CC4)cc3nc2-c2cccc(C)c2)c1` as the molecule, how does the “activation” value read?
A: The value was 0.0884%.

Q: For `O=C(/C=C/c1ccco1)Nc1ccc(Oc2ccccc2)cc1`, which Potency is on record?
A: The Potency was 3980 nM (active).

Q: With `CCN(CC(=O)Nc1ccccc1C(F)(F)F)C(=O)C1CCN(C(=O)Nc2ccccc2)CC1` as the molecule, how does the “activation” value read?
A: The value was 1.23%.

Q: Which “activation” value does the source give for `Cc1nc(SCC(=O)NC2CCCCC2C)c(C#N)c(C)c1C` (configuration not stated) here?
A: The value was -2.69%.

Q: Which “activation” value does the source give for `CN(CC(=O)Nc1ccc(Cl)cc1)CC(=O)Nc1cccc2ccccc12` here?
A: Its value is -4.37%.

Q: With `Cc1ccc(NC(=O)c2cccc(S(=O)(=O)N3CCCc4ccccc43)c2)nc1` as the molecule, how does the “activation” value read?
A: The value was -4.1%.

Q: With `COc1ccc(C(=O)NC2=NCCS2)c(OC)c1` as the molecule, how does the Potency read?
A: Its Potency is 891 nM (active).

Q: With `O=C(O)c1ccc(N/N=C/c2cn(-c3ccccc3)nc2-c2cccs2)cc1` as the molecule, how does the Potency read?
A: Its Potency is 1260 nM (active).

Q: For `CCCC(=O)N=c1sc2cccc(F)c2n1C`, which “activation” value is on record?
A: Its value is 3.63%.

Q: With `CC(C)(C)NC(=O)CSC(=Nc1ccccc1F)NC#N` as the molecule, how does the Potency read?
A: The Potency was 3980 nM (active).

Q: With `C[C@H](NC(=O)c1[nH]cnc1C(=O)Nc1nccs1)c1ccccc1` as the molecule, how does the “activation” value read?
A: Its value is -2.02%.

Q: For `CCCCN(C(=O)c1nn(C)c(=O)c2ccccc12)c1c(N)n(CCC)c(=O)[nH]c1=O`, which “activation” value is on record?
A: The value was 1.11%.

Q: With `O=C(Cc1cccs1)Nc1ccc([N+](=O)[O-])cc1` as the molecule, how does the “activation” value read?
A: The value was 1.42%.

Q: For `N#Cc1nc(Cc2ccccc2)oc1NCCc1ccccc1`, which Potency is on record?
A: Its Potency is 3160 nM (active).

Q: For `COc1ccc(S(=O)(=O)N2CCOCC2)cc1NC(=O)c1ccc(OCC(C)C)c(OC)c1`, which “activation” value is on record?
A: The value was -2.86%.

Q: For `COc1ccc(C(=O)Nc2cccc(S(C)(=O)=O)c2)cc1`, which “activation” value is on record?
A: The value was 2.72%.

Q: With `CCn1c(=O)c(=O)n(CC)c2cc(N3CCCCC3)c(NC(=O)c3ccc(Cl)cc3)cc21` as the molecule, how does the “activation” value read?
A: Its value is -3.5%.
